# Assay outcomes from PubChem.
# IL-1B inflam inh = blocks inflammasome-driven IL-1 beta release. activity change, % at 57.5 µM. THP-1 LPS/ATP IL-1B secretion, AlphaLISA, 16 h; active compounds read low. AID 743279. 360,000 tested, 4.7% active; in the data active = activity change below about -50%; inconclusive = mostly about -30% to -49%
#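 Secreted IL-1B measured by AlphaLISA bead assay after 16 h compound exposure of THP-1 cells; compounds (final up to 57.5 uM) added 1 h before LPS (250 ng/mL) and ATP (1.25 mM) stimulation; lower signal means less secretion.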
# TDP1 cell CPT = growth inhibition of DT40 Tdp1-/-;hTDP1 cells with camptothecin (screen for TDP1 inhibitors); chicken DT40 Tdp1-/-;hTDP1 cells + 20 nM CPT, ATP luminescence, 48 h; Potency, µM (doses to about 46.2 µM), without a hit: at the top dose activity change, negative = growth inhibition, hits mostly inhibitors; 420,000 tested, 12% active; note: potency is the fitted concentration of half-maximal effect; nearly all actives have a fitted effect of over 55% in size
#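 Chicken DT40 Tdp1-/- cells complemented with human TDP1, 400 cells/well, exposed to compounds plus 20 nM camptothecin for at least 48 h at 37 C; viability read as ATP content by CellTiter-Glo luminescence.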
# TDP1 cell noCPT = qHTS for Inhibitors of human tyrosyl-DNA phosphodiesterase 1 (TDP1): qHTS in cells in absence of CPT. Potency, µM (top dose mostly 46.2 µM), inactives show at the highest dose activity change, negative = growth inhibition, hits mostly inhibitors. DT40 Tdp1-/- hTDP1 cells, no CPT, ATP luminescence, 48 h. 420,000 tested, 15% active; note: potency is the fitted concentration of half-maximal effect; nearly all actives have a fitted effect of over 55% in size
#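 Compound effects on proliferation are scored in DT40 Tdp1-/-;hTDP1 cells in the absence of CPT. ATP levels (CellTiter-Glo luminescence) are recorded after a ≥48 hr, 37 °C incubation.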
# HT1080NT lethal = kills 2HG-producing HT-1080-NT fibrosarcoma cells. HT-1080-NT fibrosarcoma viability, CellTiter-Glo ATP luminescence, 48 h. Potency, µM (titrated, usually from 46.1 µM), for the others: top-dose activity, negative = less viability, actives largely listed as cytotoxic. 360,000 tested, 1.6% active. AID 686970;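 note: NT is the 2HG producing partner of a matched IDH1 knockdown line; potency is the fitted concentration of half-maximal effect; 0% = DMSO-treated cells and -100% = media-only wells without cells; nearly all actives have a fitted effect of over 55% in size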
#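 Read-out is CellTiter-Glo luminescence after 10 minutes at room temperature, following 48 hours' compound treatment of HT-1080-NT cells (750 cells/well, RPMI, 5% FBS, 37 degrees C).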
# HT1080 IDH1KD tx = toxicity to HT-1080 IDH1 knockdown cells (counter line) | 360,000 tested, 2% active | HT-1080 IDH1 knockdown viability, ATP luminescence, 48 h | AID 686971 | Potency, µM (titrated, usually from 46.1 µM), for the others: top-dose activity, negative = toxicity, actives largely listed as cytotoxic;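 note: potency is the fitted concentration of half-maximal effect; 0% = DMSO wells and -100% = cell-free medium wells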
#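 HT-1080-IDH1KD cells (IDH1 knocked down), 750/well in RPMI with 5% FBS, treated with compound 48 h at 37 degrees C. Viability by CellTiter-Glo luminescence, normalised to DMSO and no-cell wells; concentration-response curves classed.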
# Active calls of the source: *; u = inconclusive; x = no result given; [ ] = remark or other dose. Sampled rows, rich in hits. Any-hit rate of the full collection: about 19%. Unless noted, calls come from the whole dose curve; as a rule, active = well fitted curve in the direction sought with a large enough effect; inconclusive = small, poorly fitted or top-dose-only effect, or another doubt; inactive = no such curve, though single readings can be large; an effect the other way counts as inactive or inconclusive. Unless noted, % is set by controls: 0 for no effect and ±100 for the full control effect.
SMILES,IL-1B inflam inh,TDP1 cell CPT,TDP1 cell noCPT,HT1080NT lethal,HT1080 IDH1KD tx
Nc1sc2c(c1C(=O)NCCc1ccccc1)CCC2,-24,6%,-26%,1%,4%
S=C(Nc1ccccn1)c1ccccn1,20,0.92µM*,0.92µM*,u,u
COc1ccccc1N1CCN(C(=S)Nc2cccc(C)c2)CC1,-14,23µM*,23µM*,-26%,u
O=C(NCCCN1CCCC1=O)C1CCN(S(=O)(=O)c2cc(C(F)(F)F)ccc2Cl)CC1,-7,15µM*,u,6%[9.24 µM],0%
Cc1ccc(NC(=O)Cn2c(O)c(N=NC(=O)c3ccncc3)c3ccccc32)cc1,53,u,-2%,14%,13%
CCS(=O)(=O)N1CCc2cc(C(=O)NCc3ccccc3OC)ccc21,x,-9%,u,x,x
O=C1OCCN1C(=O)[C@H]1[C@H](c2ccccc2)C(c2ccccc2)=NN1c1ccccc1,-7,u,-19%,-6%,-8%
COc1ccc(-c2cnc(N)nc2-c2ccc(OC)cc2O)cc1,-73*,u,u,1%,-15%
C=CCC(Nc1ccco1)c1ccccc1 (stereo unspecified),3,-18%,-21%,-9%,0%
Cc1cc(C)cc(NC(=O)Nc2ccc3nc(N4CCN(C)CC4)cc(C)c3c2)c1,x,23µM*,21µM*,x,x
OC[C@@H]1CN(Cc2ccc3c(c2)OCO3)C[C@H](n2cnc3c(NCc4ccncc4)ncnc32)O1,-1,-18%,-12%,8%,7%
Cn1c(SCc2c(F)cccc2Cl)nc2c(c1=O)SCC2,-59*,-19%,u,-23%,-6%
CCC(=O)C1=C(c2cccc([N+](=O)[O-])c2)N(C(=O)CC)n2c(nnc2-c2ccccc2)S1,x,4.1µM*,3.3µM*,x,x
Cc1cc(SCC(=O)c2ccc(O)c(O)c2)n2nc(C)c(-c3ccccc3)c2n1,0,18µM*,15µM*,8.2µM*,9.2µM*
COc1ccc(CCN2C(=O)CC(NNc3ccc([N+](=O)[O-])cc3)C2=O)cc1OC (stereo unspecified),-6,21µM*,21µM*,-1%,-2%
NC(=S)N1CCCc2ccccc21,33,-2%,-5%,-3%,3%
Cc1ccc(CNC(=O)c2ccc(N3CCC4(CC3)CC(c3cccc(Br)c3)=NO4)c([N+](=O)[O-])c2)cc1,-9,10µM*,u,0%,1%
CCC(C)(C#CCN1CCCCC1)OCCC#N (stereo unspecified),5,-28%,3%,26%,19%
CCOc1cc(C=O)ccc1OCCn1c([N+](=O)[O-])cnc1C,8,4%,-21%,-22%,u
CC(=O)c1cccc(NC(=O)C2C3C=CC(C4CC34)C2C(=O)O)c1 (stereo unspecified),6,-10%,-13%,6%,3%[9.24 µM]
COC(=O)CSc1cc(C)nc2ccc(OC)cc12,22,-4%,-11%,19%,4%
CCOC(=O)c1ccc(NC(=O)C2CCCN(c3ncnc4onc(C)c34)C2)cc1 (stereo unspecified),x,13µM*,15µM*,x,x
COc1ccccc1CC(=O)N1CCN(c2ccccc2F)CC1,-9,-1%,u,7%,10%
CC(CCc1ccccc1)NC(=O)C(Cc1ccccc1)NC(N)=O (stereo unspecified),-5,-17%,-11%,0%,-12%
O=C(Nc1cccc(F)c1)N1CC=C(n2c(=O)[nH]c3ccccc32)CC1,-59*,u,u,-8%,-1%
SMILES,IL-1B inflam inh,TDP1 cell CPT,TDP1 cell noCPT,HT1080NT lethal,HT1080 IDH1KD tx
COc1ccc(NC(C)=O)cc1S(=O)(=O)NC1CCSc2ccccc21 (stereo unspecified),4,-2%,-11%,15%,0%
COCc1ccc(CN2CCOc3ccc(C4=Cc5ccccc5C4)cc3C2)o1,x,1%[9.04 µM],-23%,x,x
Cc1ccc(N(C)C(=O)c2sc3nc4n(c(=O)c3c2C)CCCC4)cc1C,x,23µM*,18µM*,x,x
COc1ccc2c(c1)[C@@H]1[C@H](CO2)[C@H](c2ccccc2)[C@]2(C)C(=O)Nc3ccc(C)cc3C(=O)N12,-2,18µM*,u,-27%,-15%
N/N=C(/Cc1nc2ccccc2[nH]1)c1ccc([N+](=O)[O-])cc1,-6,26µM*,u,-6%,-29%
N#Cc1ccc(C23CC4(C2)[C@H](CN(Cc2cccnc2)[C@@H]4c2ccccc2)C3c2ccccc2)cc1 (stereo partly specified),15,9.2µM*,7.3µM*,-29%,u
CCC1CN(C(=O)N2CCC(C(=O)NCCc3ccccc3Cl)CC2)c2cc(C)ccc2O1 (stereo unspecified),x,16µM*,21µM*,x,x
Cc1ccc(S(=O)(=O)NCCc2ccncc2)cc1C,31,1%,-4%,4%,18%
NS(=O)(=O)c1ccc(CNS(=O)(=O)c2cccc3nonc23)cc1,6,3%,-3%,9%,10%
O=C(Nc1ccn(CCCNCc2ccccc2)c(=O)n1)OCc1ccccc1,5,u,u,-13%,-10%
Cc1ccnc(NS(=O)(=O)c2ccc(NC(=O)CC(C)c3ccccc3)cc2)n1 (stereo unspecified),30,1%,11%,8%,5%
CN(C)C(CNC(=O)c1cc(Br)ccc1Cl)c1ccco1 (stereo unspecified),5,-2%,-21%,8%,9%
CS(=O)(=O)c1ccc(Cl)c(NC(=O)CN2C(=O)C3CCCCC3C2=O)c1 (stereo unspecified),9,7%,-21%,-1%,4%
CCOC(=O)CSc1nc2ccccc2c(=O)n1C1CCCC1,32,-5%,-15%,10%,4%
CC(C)CCNC(=O)[C@@H](Cc1ccccc1)NC(=O)CC[C@H]1O[C@@H](n2ccc(=O)[nH]c2=O)[C@H](O)[C@@H]1O,16,2%,1%,20%,5%
CCCCCCCCNCCS(=O)(=O)NCc1ccccc1OC,u,-93%,-87%,-11%,-16%
